# Article PMC5540273 (PLoS ONE, 2017)
# Key:
# Conditions in all cases: concentration: 1 μM, replicates: in singlicate; n = 1
# [1] = tested on: T1, VEGFR2
# T1 construct: gene KDR
# [2] = tested on: T2, VPS34
# T2 construct: gene PIK3C3
# [3] = tested on: VRK2
# [4] = tested on: WEE1
# [5] = tested on: WEE2
# [6] = tested on: WNK1
# [7] = tested on: WNK2
# [8] = tested on: WNK3
# [9] = tested on: WNK4
# [10] = tested on: T3, YANK1
# T3 construct: gene STK32A
# 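Also: KINOMEscan kinase panel screen.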
Structure (SMILES),%Inh [1],%Inh [2],%Inh [3],%Inh [4],%Inh [5],%Inh [6],%Inh [7],%Inh [8],%Inh [9],%Inh [10]
CCn1c(-c2c(N)noc2C)nc2cnccc21 [SB-737856],0%,0%,0%,18%,11%,20%,0%,17%,78%,9%
Nc1ncnc2occ(-c3ccc4c(c3)CCN4C(=O)Cc3cc(F)ccc3F)c12 [GSK2645446],0%,0%,0%,0%,13%,1%,14%,38%,60%,0%
CS(=O)(=O)Cc1ccc(Nc2nccc(-c3c(-c4cccc(NC(=O)C5CCCCC5)c4)nn4ncccc34)n2)cc1 [GSK350559],29%,0%,49%,0%,0%,0%,14%,0%,44%,26%
Cc1cccc2c(-c3ccncn3)c(-c3ccc(F)cc3)nn12 [GW515532],5%,30%,0%,0%,0%,16%,0%,22%,0%,26%
COc1ccc(Nc2nccc(NCCNC(=O)Nc3cc(C)ccc3C)n2)cc1 [GSK1379899],2%,4%,0%,0%,0%,0%,10%,0%,0%,0%
COC(=O)c1cccc(NC(=O)NC2CCN(c3ccnc(Nc4ccc(F)cc4)n3)C2)c1 (stereo not drawn) [GSK1379725],0%,0%,0%,16%,5%,0%,18%,27%,0%,0%
CNc1nc(-c2ccc3c(N)n[nH]c3c2)cc(N2C[C@@H](C(=O)NC3CCCCC3)OC[C@H]2C)n1 [GSK2375584],17%,0%,43%,29%,3%,5%,25%,28%,41%,7%
Fc1ccc(-c2nc3n(c2-c2ccncc2)CCS3)cc1 [GI98581],0%,21%,0%,3%,7%,0%,7%,13%,2%,13%
COc1ccc(Nc2nccc(N3CCC(NC(=O)C(C)c4ccc(Cl)cc4)C3)n2)cc1 (stereo not drawn) [GSK1379735],0%,15%,0%,16%,0%,6%,31%,8%,0%,69%
Cc1ccc(-c2nc(Nc3ccncc3)c3ccccc3n2)s1 [GSK189015],0%,0%,0%,8%,4%,0%,3%,0%,0%,15%
CC[C@@H]1CO[C@H](C(=O)Nc2ccccc2)CN1c1cc(-c2ccc3c(N)n[nH]c3c2)nc(NC)n1 [GSK2376236],8%,12%,0%,2%,0%,4%,10%,5%,0%,41%
Cc1ccc(NC(=O)Nc2ccccc2)cc1-c1ccc(C(=O)Nc2ccncc2)cc1 [GSK1398471],0%,0%,0%,26%,0%,0%,36%,0%,0%,9%
COc1cc2ncnc(Nc3cccc(Br)c3)c2cc1OC.Cl [GI230329],0%,41%,24%,2%,6%,0%,0%,41%,16%,56%
Cn1cncc1-c1cc2c(Nc3ccc(OCc4ccccc4)cc3)ncnc2cn1 [GW281179],0%,0%,0%,2%,0%,7%,7%,25%,14%,0%
CCCCc1nn2ncccc2c1-c1ccnc(NC2CC2)n1 [GW684374],0%,0%,4%,34%,0%,3%,15%,26%,14%,6%
Nc1nccc(-c2c(-c3ccc(F)cc3)ncn2C2CCN(Cc3ccccc3)CC2)n1 [SB-219980],1%,0%,0%,0%,0%,7%,12%,0%,0%,28%
COC(=O)C(Cc1ccccc1)NC(=O)NC1CCN(c2ccnc(Nc3ccc(F)cc3)n2)C1 (stereo not drawn) [GSK1379714],7%,3%,38%,0%,13%,3%,46%,38%,45%,0%
CC(=O)c1c(C)c2cnc(Nc3ccn(C)n3)nc2n(C2CCCC2)c1=O,0%,3%,28%,0%,0%,0%,0%,0%,0%,0%
COc1nccc(-c2c(-c3ccc(F)cc3)ncn2CCCN2CCOCC2)n1 [SB-282852],1%,21%,77%,0%,52%,11%,14%,0%,0%,0%
CCc1ccc(-c2ccc3c(c2)-c2n[nH]cc2S(=O)(=O)N3C)cc1,0%,4%,0%,14%,0%,23%,2%,3%,0%,0%
FC(F)(F)c1ccccc1-c1cc(-c2c[nH]nc2-c2ccccn2)ccn1 [GW679396],1%,0%,0%,4%,5%,0%,0%,13%,11%,3%

Structure (SMILES),%Inh [1],%Inh [2],%Inh [3],%Inh [4],%Inh [5],%Inh [6],%Inh [7],%Inh [8],%Inh [9],%Inh [10]
O=c1cc(N2CCOCC2)nc2n(Cc3ccccc3F)ccn12 [GSK2297428],0%,94%,0%,0%,0%,0%,0%,19%,0%,0%
CS(=O)(=O)CCNCc1nc(-c2ccc3ncnc(Nc4ccc(OCc5ccccc5)c(Cl)c4)c3c2)cs1.Cl [GW582764],0%,0%,50%,0%,16%,6%,13%,45%,60%,0%
O=C(Nc1n[nH]c2cc(-c3ccsc3)ccc12)C1CC1 [SB-732932],13%,27%,0%,0%,13%,18%,34%,18%,9%,0%
CNCc1ccc2nc(NC(=O)c3ccc(C(C)(C)C)cc3)cn2c1,6%,2%,74%,0%,0%,0%,0%,30%,13%,2%
Cc1nccc(-c2c(-c3ccc(F)cc3)ncn2CCCN2CCOCC2)n1.Cl [SB-282975],0%,0%,0%,9%,16%,12%,6%,2%,0%,0%
Fc1ccc(-c2nn3cccc(F)c3c2-c2ccncc2)cc1 [GW475620],1%,15%,22%,0%,5%,5%,20%,5%,9%,28%
COc1ccc(CSc2nnc(-c3ccc4ncsc4c3)o2)cc1C(F)(F)F,0%,0%,0%,0%,0%,0%,8%,0%,0%,0%
NS(=O)(=O)c1cccc(N/C=C2\C(=O)Nc3ccc(S(=O)(=O)Cc4c(Cl)cccc4Cl)cc32)c1 [GSK398099],0%,0%,0%,10%,20%,20%,8%,0%,0%,1%
O=C1NC(=O)C(c2ccc(Cl)cc2)=C1Nc1ccc(O)cc1 [SB-340867],0%,2%,0%,0%,0%,0%,48%,0%,0%,0%
Cc1ccccc1Cn1ccn2c(=O)cc(N3CCOCC3)nc12 [GSK2269905],0%,88%,0%,0%,0%,10%,0%,8%,0%,8%
COC(=O)C(NC(=O)NC1CCN(c2ccnc(Nc3ccc(F)cc3)n2)C1)c1ccccc1 (stereo not drawn) [GSK1379712],14%,0%,24%,9%,0%,22%,28%,36%,25%,0%
COc1cccc(C2=C(Nc3cc(Cl)c(O)c(Cl)c3)C(=O)NC2=O)c1 [SB-390767],0%,0%,20%,0%,0%,20%,0%,16%,17%,0%
O=c1cc(N2CCOCC2)nc2n(Cc3cccc(Cl)c3Cl)c3ccccc3n12 [GSK2299009],7%,96.7%,0%,28%,17%,6%,42%,5%,0%,22%
Cc1c(Cn2c(C)c(C)n3c(=O)cc(N4CCOCC4)nc23)cccc1C(F)(F)F [GSK2328680],0%,20%,0%,9%,14%,0%,0%,0%,0%,6%
CC(=O)c1cccc(NC(=O)NC2CCN(c3ccnc(Nc4ccc(F)cc4)n3)C2)c1 (stereo not drawn) [GSK1379710],8%,10%,19%,19%,10%,10%,0%,49%,22%,12%
CNc1cc(-c2ccc3c(N)n[nH]c3c2)nc(N)n1 [GSK2224810],25%,0%,0%,1%,5%,0%,0%,19%,88%,36%
Nc1cccc(-c2ccc3c(N)n[nH]c3c2)n1 [GSK2192730],19%,1%,0%,0%,0%,23%,0%,0%,0%,5%
Cc1ccc(NC(=O)c2ccc(Cl)cc2)cc1-c1ccc(C(=O)Nc2ccncc2)cc1 [GSK1398467],0%,0%,27%,0%,8%,0%,0%,31%,22%,2%
CNC(=O)c1ccc(C)c(-n2c(C)cc(OCc3ccc(F)cc3F)c(Br)c2=O)c1,0%,0%,0%,0%,0%,0%,0%,0%,0%,4%
COc1ccc(Nc2nccc(N3CCC(NC(=O)c4cc5ccccc5s4)C3)n2)cc1 (stereo not drawn) [GSK1379738],0%,0%,0%,10%,0%,14%,11%,34%,24%,0%
O=C(Nc1n[nH]c2nc(-c3ccco3)c(Br)cc12)C1CCN(Cc2ccccc2)C1.O=C(O)[C@H](O)[C@@H](O)C(=O)O (stereo not drawn) [SB-742034],7%,0%,0%,0%,8%,0%,0%,0%,2%,0%
